Among the test systems are SR leukemia; RPMI-8226 leukemia; OVCAR-8 ovarian; OVCAR-5 ovarian; OVCAR-4 ovarian; SK-OV-3 ovarian; IGROV1 ovarian; OVCAR-3 ovarian; HS 578T breast; NCI/ADR-RES ovarian; T-47D breast; BT-549 breast; MDA-MB-435 melanoma; SW-620 colon; MCF7 breast; HCT-116 colon; HCC-2998 colon; KM12 colon.
Common to all, as to experiment: NCI-60 one-dose screen, 48 h (100 = growth as untreated, 0 = no growth, -100 = all killed)
Common to all, as to details: 10 µM unless noted

About 83,000 compounds went through this panel and 20% of them were active in at least one assay; those are over-represented in the sample as a whole.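 In brief: 96-well plates, 48 h treatment, single concentration, percent growth endpoint.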 Calls of active or inactive are those of the source. How the source made its calls: active means growth percent below 10; inactive means the rest.

For the molecule `O=C(CBr)CN1C(=O)c2ccccc2C1=O`, the growth in the assay with SR leukemia is 98.9% (inactive); with RPMI-8226 leukemia it was 112% (inactive); in the assay on OVCAR-8 ovarian, 103% (inactive); with OVCAR-5 ovarian it was 97.4% (inactive); in the assay with OVCAR-4 ovarian, 103% (inactive); with SK-OV-3 ovarian it was 99.7% (inactive). Moreover, the growth was 103% (inactive) in the assay on IGROV1 ovarian; 102% (inactive) with OVCAR-3 ovarian; 105% (inactive) with HS 578T breast; 105% (inactive) in the assay with NCI/ADR-RES ovarian; 93.9% (inactive) in the assay with T-47D breast; 111% (inactive) with BT-549 breast. The growth in the assay on MDA-MB-435 melanoma is 103% (inactive); with SW-620 colon, 109% (inactive); with MCF7 breast it was 97.7% (inactive); in the assay with HCT-116 colon, 102% (inactive); in the assay on HCC-2998 colon it was 98.8% (inactive); in the assay on KM12 colon, 97.6% (inactive).
Turning to `N#Cc1c(Nc2ccc(F)cc2)n[nH]c1-c1cccs1`, the growth in the assay with SR leukemia was 107% (inactive); in the assay with RPMI-8226 leukemia it was 97.3% (inactive); in the assay with OVCAR-8 ovarian, 105% (inactive); with OVCAR-5 ovarian, 100% (inactive); in the assay on OVCAR-4 ovarian, 92% (inactive); in the assay with SK-OV-3 ovarian, 115% (inactive). Moreover, the growth in the assay with IGROV1 ovarian was 71.8% (inactive); with OVCAR-3 ovarian it was 109% (inactive); with HS 578T breast it was 101% (inactive); in the assay on NCI/ADR-RES ovarian, 100% (inactive); in the assay on T-47D breast, 86% (inactive); in the assay with BT-549 breast, 98.3% (inactive). The growth in the assay on MDA-MB-435 melanoma is 99.5% (inactive); with SW-620 colon, 101% (inactive); in the assay with MCF7 breast, 80.9% (inactive); in the assay on HCT-116 colon, 100% (inactive); in the assay on HCC-2998 colon, 98.6% (inactive); in the assay on KM12 colon, 98.1% (inactive).
Take `COC(=O)c1c2c(c(C)[n+]([O-])c1C)C(=O)C=CC2=O`: the growth in the assay on SR leukemia is 20.2% (inactive); in the assay with RPMI-8226 leukemia it was -24.8% (active); in the assay with OVCAR-8 ovarian, -6.72% (active); in the assay with OVCAR-5 ovarian, -61.1% (active); with OVCAR-4 ovarian it was -16.6% (active); in the assay with SK-OV-3 ovarian it was 90.3% (inactive). In addition, the growth with IGROV1 ovarian is -38.2% (active); in the assay with OVCAR-3 ovarian, -8.77% (active); in the assay on HS 578T breast, 0.0938% (active); with NCI/ADR-RES ovarian it was -19.8% (active); with T-47D breast, -12.6% (active); in the assay with BT-549 breast it was -90.3% (active). Also, the growth in the assay on MDA-MB-435 melanoma was -61.4% (active); in the assay with SW-620 colon, -19.5% (active); in the assay on MCF7 breast it was -59.4% (active); with HCT-116 colon, -14% (active); with HCC-2998 colon, -61.3% (active); in the assay with KM12 colon, 4.57% (active).
With `CC1=NN(c2ccc(Cl)cc2)CC1(C)N=O` (centres undefined), the growth was 33% (inactive) in the assay with SR leukemia; 89.3% (inactive) in the assay on RPMI-8226 leukemia; 88.2% (inactive) in the assay on OVCAR-8 ovarian; 126% (inactive) in the assay on OVCAR-5 ovarian; 77.3% (inactive) in the assay on OVCAR-4 ovarian; 114% (inactive) with SK-OV-3 ovarian. Also, the growth with IGROV1 ovarian was 103% (inactive); with OVCAR-3 ovarian, 62.1% (inactive); in the assay with HS 578T breast it was 82.9% (inactive); with NCI/ADR-RES ovarian it was 94.4% (inactive); in the assay with T-47D breast, 60.8% (inactive); in the assay with BT-549 breast it was 86.1% (inactive). Besides, the growth in the assay with MDA-MB-435 melanoma was 48.5% (inactive); in the assay on SW-620 colon, 43.7% (inactive); with MCF7 breast it was 29.7% (inactive); with HCT-116 colon it was 30.9% (inactive); in the assay with HCC-2998 colon, 102% (inactive); in the assay on KM12 colon, 99.5% (inactive).
As to `CC/C=C\C/C=C/C=C1/C(=O)C=C[C@@H]1C/C=C\CCCC(=O)OC`, the growth in the assay with SR leukemia was 5.21% (active); in the assay on RPMI-8226 leukemia it was 1.81% (active); in the assay with OVCAR-8 ovarian, 13.2% (inactive); in the assay with OVCAR-5 ovarian, 63.8% (inactive); in the assay with OVCAR-4 ovarian, 85.4% (inactive); in the assay on SK-OV-3 ovarian it was 110% (inactive). In addition, the growth with IGROV1 ovarian was 65.4% (inactive); in the assay with OVCAR-3 ovarian, 11.1% (inactive); with HS 578T breast it was 11.9% (inactive); in the assay with NCI/ADR-RES ovarian, 73.5% (inactive); in the assay with T-47D breast it was 16.7% (inactive); in the assay with BT-549 breast it was -21.9% (active). Besides, the growth was -39.3% (active) with MDA-MB-435 melanoma; -14.3% (active) in the assay with SW-620 colon; 18.6% (inactive) in the assay on MCF7 breast; -76.1% (active) in the assay on HCT-116 colon; 62% (inactive) with HCC-2998 colon; 20.4% (inactive) in the assay on KM12 colon.
Take `Cc1[nH]c(C(=O)Nc2cccc(OC3CCNCC3)c2)c(Cl)c1Cl`: the growth with SR leukemia was 13.6% (inactive); in the assay on RPMI-8226 leukemia, 43.2% (inactive); in the assay with OVCAR-8 ovarian, 94.2% (inactive); in the assay on OVCAR-5 ovarian, 95.4% (inactive); in the assay on OVCAR-4 ovarian it was 98.6% (inactive); in the assay on SK-OV-3 ovarian, 96.5% (inactive). In addition, the growth in the assay with IGROV1 ovarian is 60.6% (inactive); in the assay with OVCAR-3 ovarian, 82.4% (inactive); in the assay with HS 578T breast it was 56.6% (inactive); in the assay on NCI/ADR-RES ovarian, 89.2% (inactive); with T-47D breast, 87.9% (inactive); with BT-549 breast, 84.6% (inactive). Besides, the growth in the assay with MDA-MB-435 melanoma was 43% (inactive); in the assay on SW-620 colon it was 0.537% (active); in the assay on MCF7 breast it was 47.4% (inactive); with HCT-116 colon it was 46.2% (inactive); with HCC-2998 colon it was 2.97% (active); with KM12 colon, 57% (inactive).
Turning to `Cn1cc(-c2csc(-c3cn(C)c4ccc(Br)cc34)n2)c2cnccc21`, the growth was -29.6% (active) in the assay with SR leukemia; -37.3% (active) with RPMI-8226 leukemia; -49.4% (active) in the assay with OVCAR-8 ovarian; -67.3% (active) in the assay on OVCAR-5 ovarian; -50.9% (active) in the assay on OVCAR-4 ovarian; 96.5% (inactive) in the assay with SK-OV-3 ovarian. For the same molecule, the growth in the assay on IGROV1 ovarian was -91.5% (active); with OVCAR-3 ovarian, -92.9% (active); in the assay with HS 578T breast it was -40% (active); in the assay with NCI/ADR-RES ovarian it was -69.5% (active); with T-47D breast, -47.3% (active); in the assay on BT-549 breast, 86.2% (inactive). For the same molecule, the growth with MDA-MB-435 melanoma is -87.6% (active); with SW-620 colon it was -70% (active); with MCF7 breast, -74.7% (active); in the assay with HCT-116 colon, -89.8% (active); with HCC-2998 colon, -84.3% (active); in the assay with KM12 colon, -87.4% (active).
Turning to `C=C1C(=O)O[C@H]2[C@H]1CC/C(COC(=O)NCc1ccc(Cn3c(=O)sn(-c4ccc(OC)cc4)c3=O)cc1)=C\CC[C@@]1(C)O[C@@H]21`, the growth in the assay with SR leukemia is 27.3% (inactive); in the assay on RPMI-8226 leukemia it was -3.82% (active); with OVCAR-8 ovarian it was 75.8% (inactive); in the assay with OVCAR-5 ovarian it was 83.6% (inactive); in the assay with OVCAR-4 ovarian, 35.7% (inactive); with SK-OV-3 ovarian it was 105% (inactive). The growth is 46.7% (inactive) in the assay with IGROV1 ovarian; -27.1% (active) in the assay on OVCAR-3 ovarian; 90.7% (inactive) in the assay with HS 578T breast; 95.8% (inactive) with NCI/ADR-RES ovarian; 18.5% (inactive) in the assay on T-47D breast; 73.1% (inactive) in the assay with BT-549 breast. Also, the growth in the assay on MDA-MB-435 melanoma is 67.1% (inactive); with SW-620 colon, -59.8% (active); with MCF7 breast it was 20.3% (inactive); in the assay with HCT-116 colon it was 5.31% (active); with HCC-2998 colon, 97.5% (inactive); in the assay with KM12 colon, 95.3% (inactive).

The values are drawn from PubChem BioAssay (NCI).
